Hit rate of the full screen: of about 52,000 compounds, about 4,300 (8.3%) were called active. For the sample, actives were picked, then their nearest neighbours and some compounds at random. Values without a mark were called inactive. Cut-off read from the data, not from the text of the source: active = survival mostly below about 52% (no sharp cut-off); inactive = mostly above about 56%.

This assay has as its system DeltatarO mutant. The assay is described as follows: growth inhibition of S. aureus wild type versus tarO mutant, primary screen, teichoic acid synthesis inhibitors, RN4220, OD600 (AID 463173). To be noted: OD600, 18 h, active compounds read low, screened at 18.75 µg/mL (by protocol).
As for `O=C(Nc1ccc2nc(SCC(=O)N3CCOCC3)sc2c1)c1ccc(Cl)cc1`, the survival was 68%. Next, `CCOc1ccc(-c2noc(CSc3nnc(Cc4ccccc4)n3-c3cccc(C)c3)n2)cc1`: 66%; `CC(=O)Nc1n[nH]c(-c2ccc(C)cc2)c1C`: 94%; `O=C(CSc1nnc(-c2ccc(Cl)cc2)o1)N1CCc2ccccc21`: 96%. Next, `COc1ccc(-c2cc3nc(N)cc(=O)n3[nH]2)cc1`: 148%. The value for `CCn1c(=O)cc(OCC(=O)Nc2cc(Cl)c(OC)cc2OC)c2ccccc21` was 69%; that for `COc1ccc(C(=O)NCc2cn3ccc(C)cc3n2)cc1` was 96%; that for `CCc1ccc(-c2nn(CC(=O)Nc3ccccc3C)c3c2cnc2ccc(C)cc23)cc1` was 70%. Regarding `Cc1cc2c(cc1S(=O)(=O)N(C)CC(=O)Nc1cccc(C#N)c1)OCC(=O)N2`, the survival was -2% (active). Next, `CCc1ccc(C2C(C(=O)Nc3ccccc3OC)=C(C)Nc3c(C(=O)Nc4ccc(C)cc4)cnn32)cc1` (stereo not drawn): 68%; `NC(=O)CN(c1ccccc1)C1SC(=O)NC1=O` (stereo not drawn): 76%; `O=C1CCCN1c1ccc(S(=O)(=O)N2CCCCC2)cc1`: 93%. Next, `Clc1ccccc1OCCSc1nnc(-c2cccs2)o1`: 43%. The value for `COc1ccc(C(=O)Nc2ccc(N3CCN(c4ccccc4)CC3)c(C(=O)O)c2)cc1` was 94%; that for `O=S(=O)(Nc1ccc(-c2ccc(N3CCCCC3)nn2)cc1)c1ccc(OC(F)(F)F)cc1` was 82%.

For `CCC(=O)N1CCc2cc(S(=O)(=O)NC(Cc3ccccc3)C(=O)Nc3ccc(C)cc3)ccc21` (stereo not drawn), the survival was 64%.

`COc1cccc(CN(C(=O)c2cccc(C)c2)C2CCS(=O)(=O)C2)c1` (stereo not drawn): the survival is 65%. Next, `CCc1nnc(NC(=O)c2nc(S(=O)(=O)Cc3ccc(C)cc3)ncc2Cl)s1`: 42% (active). The value for `CC(C)(C)c1ccc(C(=O)Nc2cc(-c3nc4ccccc4o3)ccc2Cl)cc1` was 13% (active). Next, `Cc1cccc(C(=O)Nc2ccc3nc(SCC(=O)N4CCCC4)sc3c2)c1`: 58%; `CCn1c2ccccc2c2cc(NC(=O)COc3cccc(C)c3)ccc21`: 27% (active).

Consider `COC(=O)c1cc2oc3ccccc3c2n1Cc1ccc(C)cc1`, for which the survival is 93%. Regarding `Cc1nn(C)cc1CN(C)C(=O)c1cc(-c2ccccc2)nc2ccc(Br)cc12`, the survival is 67%. For `CCc1ccc(N(CC(=O)N2CCCCC2)S(C)(=O)=O)cc1`, the survival is 105%. With `COc1ccc(C2(C(=O)O)CCCC2)cc1OC`, the survival is 107%. Next, `CCN(C(=O)Cn1c(=O)n(-c2ccccc2)c(=O)c2ccc(C(=O)NCc3ccc4c(c3)OCO4)cc21)c1cccc(C)c1`: 84%; `CC(C)CC(=O)Nc1nc2c(s1)CC(C(C)(C)C)CC2` (stereo not drawn): 102%. The value for `COc1ccc(Nc2nc(-c3ccccc3F)nc3ccccc23)cc1OC` was 99%.

Turning to `O=C(NC1CCCCC1)c1ccc(CSc2nc3cccnc3n2Cc2ccc(F)cc2)cc1`, the survival is 25% (active). The value for `CCOC(=O)c1[nH]c(C)c(CCC(=O)Nc2ccc(C(C)=O)cc2)c1C` was 72%. The value for `Cc1ccccc1OC(=O)c1nc(SCc2ccccc2F)ncc1Cl` was 107%; that for `COc1ccc(NC(=O)CCNS(=O)(=O)c2ccc3c(c2)CCCC(=O)N3)cc1` was 101%.

For `COc1ccccc1/C=C/c1nc(C#N)c(N2CCCCC2)o1`, the survival is 75%. Next, `CCCCNC(=O)[C@@H](c1ccccc1)N1Cc2ccccc2C1=O`: 54%; `CC(=O)c1cccc(NC(=O)C2=CC(c3ccc4c(c3)OCO4)=NS(=O)(=O)N2C)c1`: 72%. The value for `CCC1CC(/C(C)=N/NC(N)=O)OC1=O` (stereo not drawn) was 71%; that for `CC1CN(C(=O)N2CCC(C(=O)NC3CCCCCC3)CC2)c2cc(Cl)ccc2O1` (stereo not drawn) was 61%.

In the case of `COc1ccccc1N1CCN(C(CNC(=O)C(=O)NCCN(C)C)c2cccnc2)CC1` (stereo not drawn), the survival was 69%. The value for `Cc1cc(C)cc(OCC(=O)N2CCC(c3nc4ccccc4s3)CC2)c1` was 85%; that for `O=c1c2sc3ccccc3c2n(Cc2cccc(Cl)c2)c(=O)n1Cc1ccc(F)cc1` was 68% (active). The value for `Cc1cccc(C)c1Nc1c(-c2ccccn2)nc2ccc(Cl)cn12` was 135%; that for `Cc1ccccc1CNc1nc(N(C)C)nc2c1cnn2C` was 72%.

Regarding `Cc1ccc(N(CC(=O)NC(C)c2ccccc2)S(=O)(=O)c2c(C)noc2C)cc1` (stereo not drawn), the survival is 74%. Next, `CCCNC(=O)c1cnc2sc(N3CCCCCC3)nn2c1=O`: 78%; `CC(C)Cc1nn2c(=O)cc(COC(=O)c3cccc(NS(C)(=O)=O)c3)nc2s1`: 82%; `CC(C)(C)c1ccc(-c2nc3cc(NC(=O)c4cc5ccccc5o4)ccc3o2)cc1`: 71%. The value for `CN1C(C(=O)Nc2ccc(F)cc2F)=CC(c2ccc3c(c2)OCO3)=NS1(=O)=O` was 68%; that for `COc1ccc(-c2noc(-c3ccc(C)cc3Cl)n2)cc1OC` was 136%; that for `CCOc1ccccc1NC(=O)CSc1nnc2[nH]c(=O)cc(-c3ccccc3)n12` was 98%. On to `COc1ccc(NC(=O)c2cc3c(=O)n(Cc4cccs4)ccc3nc2C)cc1`, for which the survival was 75%. The value for `CCCCOc1cccc(C(=O)Nc2sc3c(c2C(=O)OCC)CCCC3)c1` was 53%; that for `CCOc1ccc(OCCOCCn2c(-c3ccc(Cl)cc3)nc3ccccc3c2=O)cc1` was 26% (active). Next, `CCn1cc(C(=O)Nc2cccc(Cl)c2)c2cc(OC)c(OC)cc2c1=O`: 46% (active); `COc1ccc(C(=O)Nc2cccc(OCc3cc(=O)n4c5c(sc4n3)CCCC5)c2)cc1`: 55%; `CCOc1ccc(C(=O)/C=C/c2cn(CC(O)CN3CCc4ccccc43)c3ccccc23)cc1` (stereo not drawn): 56%. Next, `CCOc1ccc(-c2cc(C(=O)NCc3ccccc3Cl)c3ccccc3n2)cc1`: 89%; `O=C(NCc1ccc(F)cc1)c1c2c(nc3ccccc13)C(=O)N(C1CCCCC1)C2`: 102%; `CS(=O)(=O)N1CCc2cc(C(=O)N3CCN(c4ccccc4F)CC3)ccc21`: 45%. As for `CN1CCN(S(=O)(=O)c2ccc(Br)c3ccccc23)CC1`, the survival was 99%. Next, `COc1ccc(C2CC(=O)c3cc(-c4nc(-c5ccc(Cl)cc5)c(C)s4)c(=O)[nH]c3C2)cc1` (stereo not drawn): 70% (active). Regarding `CCOC(=O)c1cnc2cc(-c3ccc(OCC)cc3)nn2c1-c1ccccc1`, the survival is 68%.

Consider `CCOC(=O)Cc1ccc(NC(=O)N2CC(C)Oc3ccc(Cl)cc32)cc1` (stereo not drawn), for which the survival was 55%. Consider `Cc1ccc2nc(SCC(=O)Nc3ccc(C#N)cc3)[nH]c2c1`, for which the survival is 64% (active). Next, `Cc1ccc(NS(=O)(=O)c2ccc3c(c2)CC(=O)N3)cc1Cl`: 47% (active).

`COc1ccc(C(=O)c2sc(Nc3cc(Cl)ccc3C)nc2N)cc1OC`: the survival is 131%. Next, `COc1ccc(-c2ccc3c(N)c(C(=O)NCc4ccc(Cl)cc4)sc3n2)cc1`: 79%. Next, `CCC(C)n1c(SCC(=O)Nc2ccccc2C(=O)OC)nc2ccsc2c1=O` (stereo not drawn): 17% (active). For `CSc1ccc(CCNC(=O)c2ccc(-c3nc(COc4ccccc4)c(C)o3)cc2)cc1`, the survival was 91%.

For `CC(C(=O)O)N1CCCCC1` (stereo not drawn), the survival was 79%. Next, `O=C(COc1ccc(Cl)cc1)OCc1cc(=O)n2nc(-c3cccs3)sc2n1`: -4% (active); `CCc1c(C)c2ccc(O)c(CN3CCN(c4ccc(F)cc4)CC3)c2oc1=O`: 55%. The value for `Cc1ccc(Cn2c(C(=O)O)c(CNCc3ccc(OC(C)C)cc3)c3ccc(C)cc32)cc1` was 11% (active). The value for `CCOC(=O)C1CCN(C(=O)Cn2ncc3c([nH]c4ccccc43)c2=O)CC1` was 25% (active).

As to `NNC1=NC2CS(=O)(=O)CC2S1` (stereo not drawn), the survival is 56%. Next, `CCCCOc1ccc(C2=NC(c3ccncc3)=Nc3ccc(OCC)cc3N2)cc1`: 75%. As for `Cc1ccc(NC(=O)N2CC3CCCN3c3ccccc32)c(C)c1` (stereo not drawn), the survival was 86%. Next, `Cn1c(=O)c(=O)n(C)c2cc(N3CCCC3)c(NC(=O)c3ccccc3Cl)cc21`: 90%; `Cc1ccc(OC(C)C(=O)N2CCN(CCc3ccncc3)CC2)cc1C` (stereo not drawn): 52%; `COc1cccc(N2CCN(C(=O)C3CCCN(S(=O)(=O)c4ccc(Br)s4)C3)CC2)c1` (stereo not drawn): 76%. The value for `CCOC(=O)c1ccc(N2C(=O)c3n[nH]c(C)c3C2c2ccc(C(C)C)cc2)cc1` (stereo not drawn) was 86%; that for `COc1ccc(-n2nc(C(=O)Nc3cccc(C(F)(F)F)c3)c3c4ccccc4n(C)c3c2=O)cc1` was 78%.

For `COc1ccc(NC(=O)CSc2cc(-c3ccccc3)nc(C)n2)cc1`, the survival was 94%. Consider `CC(C)CCn1c(=O)c2sccc2n2c(CCCC(=O)NCCc3ccccc3)nnc12`, for which the survival is 68%.

Regarding `COc1ccc(CNC(=O)CN2C(=O)COc3ccc(S(=O)(=O)Nc4ccccc4)cc32)cc1`, the survival is 66%. The value for `CCOc1ccc(CCNC(=O)CCCc2nnc3n(CC)c(=O)c4sccc4n23)cc1OCC` was 92%; that for `COc1ccc(CCNC(=O)c2ccc3c(c2)CCN3S(C)(=O)=O)cc1` was 82%. Next, `CC1CCCCN1C(=O)CSc1nc(-c2ccccc2)no1` (stereo not drawn): 83%; `CCOCCCn1c(SCC(=O)Nc2ccc(OC)cc2OC)nc2ccccc2c1=O`: 89%.

(Values after PubChem BioAssay AID463173 (ICCB-Longwood Screening Facility, Harvard Medical School, 2010).)
